# Laboratory results: the supplement of paper PMC8728848
# This excerpt belongs to a sample that is enriched for the strongest signals.
# Legend:
# Assay in all cases: glycan array binding signal (z-score within array); higher = stronger binding
# Conditions in all cases: glycan notation: IUPAC condensed, linker removed
# [1] = molecular target: Fuc(a1-2)Gal(b1-3)GalNAc(b1-3)Gal
# In short: (§1)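 Arrays were curated from the Consortium for Functional Glycomics database, 3228 in total, and kept only where the protein sequence was available. Binding is expressed as a within-array Z-score. This score was averaged across arrays of the same protein sequence at different concentrations or buffers and across linkers, and negative values can be read as non-binding.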
# [2] = molecular target: Fuc(a1-2)Gal(b1-3)GlcNAc(b1-2)Man(a1-3)[Fuc(a1-2)Gal(b1-3)GlcNAc(b1-2)Man(a1-6)]Man(b1-4)GlcNAc(b1-4)[Fuc(a1-6)]GlcNAc
# In short: as §1
# [3] = molecular target: Fuc(a1-2)Gal(b1-4)[Fuc(a1-3)]GlcNAc(b1-3)[Neu5Ac(a2-6)Gal(b1-4)GlcNAc(b1-6)]Gal(b1-4)Glc
# In short: as §1
# [4] = molecular target: Fuc(a1-2)Gal6S(b1-4)Glc6S
# In short: as §1
# [5] = molecular target: Fuc(a1-2)[Gal(a1-3)]Gal(b1-3)GlcNAc(b1-2)Man(a1-3)[Fuc(a1-2)[Gal(a1-3)]Gal(b1-3)GlcNAc(b1-2)Man(a1-6)]Man(b1-4)GlcNAc(b1-4)GlcNAc
# In short: as §1
# [6] = molecular target: Fuc(a1-2)[Gal(a1-3)]Gal(b1-3)GlcNAc(b1-2)Man(a1-3)[Fuc(a1-2)[Gal(a1-3)]Gal(b1-3)GlcNAc(b1-2)Man(a1-6)]Man(b1-4)GlcNAc(b1-4)[Fuc(a1-6)]GlcNAc
# In short: as §1
# [7] = molecular target: Fuc(a1-2)[Gal(a1-3)]Gal(b1-4)[Fuc(a1-3)]GlcNAc(b1-3)GalNAc
# In short: as §1
# [8] = molecular target: Fuc(a1-2)[GalNAc(a1-3)]Gal(b1-4)Glc
# In short: as §1
# [9] = molecular target: Fuc(a1-3)[Gal(b1-4)]GlcNAc
# In short: as §1
# [10] = molecular target: Fuc(a1-3)[GalNAc(b1-4)]GlcNAc6S
# In short: as §1
# Fuc(b1-3)GlcNAc = molecular target: Fuc(b1-3)GlcNAc
# In short: as §1
# [11] = molecular target: Gal(a1-3)Gal(b1-4)GlcNAc(b1-3)GalNAc
# In short: as §1
# [12] = molecular target: Gal(a1-3)Gal(b1-4)[Fuc(a1-3)]GlcNAc(b1-2)Man(a1-3)[Gal(a1-3)Gal(b1-4)[Fuc(a1-3)]GlcNAc(b1-2)Man(a1-6)]Man(b1-4)GlcNAc(b1-4)GlcNAc
# In short: as §1
# [13] = molecular target: Gal(a1-4)Gal(b1-3)GlcNAc(b1-2)Man(a1-3)[Gal(a1-4)Gal(b1-3)GlcNAc(b1-2)Man(a1-6)]Man(b1-4)GlcNAc(b1-4)GlcNAc
# In short: as §1
# [14] = molecular target: Gal(a1-4)Gal(b1-4)GlcNAc(b1-3)Gal(b1-4)Glc
# In short: as §1
# Gal(b1-3)Gal(b1-4)GlcNAc = molecular target: Gal(b1-3)Gal(b1-4)GlcNAc
# In short: as §1
# Gal(b1-3)GalNAc(b1-3)Gal = molecular target: Gal(b1-3)GalNAc(b1-3)Gal
# In short: as §1
# [15] = molecular target: Gal(b1-3)GalNAc(b1-4)Gal(b1-4)Glc
# In short: as §1
# Gal(b1-3)GlcNAc(b1-2)Man = molecular target: Gal(b1-3)GlcNAc(b1-2)Man
# In short: as §1
# [16] = molecular target: Gal(b1-3)GlcNAc(b1-3)Gal(b1-4)GlcNAc(b1-2)[Gal(b1-3)GlcNAc(b1-3)Gal(b1-4)GlcNAc(b1-6)]Man(a1-6)[Gal(b1-3)GlcNAc(b1-3)Gal(b1-4)GlcNAc(b1-2)Man(a1-3)]Man(b1-4)GlcNAc(b1-4)[Fuc(a1-6)]GlcNAc
# In short: as §1
# [17] = molecular target: Gal(b1-3)GlcNAc(b1-3)GalNAc
# In short: as §1
# [18] = molecular target: Gal(b1-3)[Neu5Ac(b2-6)]GalNAc
# In short: as §1
# [19] = molecular target: Gal(b1-4)GalNAc(b1-3)[Fuc(a1-2)]Gal(b1-4)GlcNAc
# In short: as §1
# Gal(b1-4)Glc6S = molecular target: Gal(b1-4)Glc6S
# In short: as §1
# [20] = molecular target: Gal(b1-4)GlcNAc(b1-2)[Gal(b1-4)GlcNAc(b1-4)]Man(a1-3)[Gal(b1-4)GlcNAc(b1-2)[Gal(b1-4)GlcNAc(b1-6)]Man(a1-6)]Man(b1-4)GlcNAc(b1-4)GlcNAc
# In short: as §1
# [21] = molecular target: Gal(b1-4)GlcNAc(b1-3)Gal(b1-4)GlcNAc(b1-2)Man(a1-3)[Gal(b1-4)GlcNAc(b1-3)Gal(b1-4)GlcNAc(b1-2)Man(a1-6)]Man(b1-4)GlcNAc(b1-4)[Fuc(a1-6)]GlcNAc
# In short: as §1
# [22] = molecular target: Gal(b1-4)GlcNAc(b1-3)Gal(b1-4)GlcNAc(b1-3)Gal(b1-4)GlcNAc(b1-3)Gal(b1-4)GlcNAc(b1-3)Gal(b1-4)GlcNAc(b1-2)[Gal(b1-4)GlcNAc(b1-3)Gal(b1-4)GlcNAc(b1-3)Gal(b1-4)GlcNAc(b1-3)Gal(b1-4)GlcNAc(b1-3)Gal(b1-4)GlcNAc(b1-6)]Man(a1-6)[Gal(b1-4)GlcNAc(b1-3)Gal(b1-4)GlcNAc(b1-3)Gal(b1-4)GlcNAc(b1-3)Gal(b1-4)GlcNAc(b1-3)Gal(b1-4)GlcNAc(b1-2)Man(a1-3)]Man(b1-4)GlcNAc(b1-4)[Fuc(a1-6)]GlcNAc
# In short: as §1
# [23] = molecular target: Gal(b1-4)GlcNAc(b1-3)[Fuc(a1-3)GlcNAc(b1-6)]Gal(b1-4)Glc
# In short: as §1
# [24] = molecular target: Gal(b1-4)GlcNAc(b1-6)Gal(b1-4)GlcNAc
# In short: as §1
# Gal3S(b1-4)Glc = molecular target: Gal3S(b1-4)Glc
# In short: as §1
# GlcA(b1-3)Gal = molecular target: GlcA(b1-3)Gal
# In short: as §1
# [25] = molecular target: GlcNAc(a1-4)Gal(b1-4)GlcNAc(b1-3)Gal(b1-4)Glc
# In short: as §1
# [26] = molecular target: GlcNAc(b1-2)Man(a1-3)[GlcNAc(b1-4)][GlcNAc(b1-2)Man(a1-6)]Man(b1-4)GlcNAc(b1-4)GlcNAc
# In short: as §1
# [27] = molecular target: GlcNAc(b1-2)[GlcNAc(b1-6)]Man(a1-6)[GlcNAc(b1-2)Man(a1-3)]Man(b1-4)GlcNAc(b1-4)[Fuc(a1-6)]GlcNAc
# In short: as §1
# [28] = molecular target: GlcNAc(b1-3)Gal(b1-4)GlcNAc(b1-3)Gal(b1-4)GlcNAc(b1-2)Man(a1-3)[GlcNAc(b1-3)Gal(b1-4)GlcNAc(b1-3)Gal(b1-4)GlcNAc(b1-2)Man(a1-6)]Man(b1-4)GlcNAc(b1-4)GlcNAc
# In short: as §1
# GlcNAc(b1-3)Man = molecular target: GlcNAc(b1-3)Man
# In short: as §1
# Kdn(a2-3)Gal(b1-4)GlcNAc = molecular target: Kdn(a2-3)Gal(b1-4)GlcNAc
# In short: as §1
# [29] = molecular target: Man(a1-2)Man(a1-3)[Man(a1-2)Man(a1-6)]Man(a1-6)[Man(a1-2)Man(a1-2)Man(a1-3)]Man
# In short: as §1
# [30] = molecular target: Neu5Ac(a2-3)Gal(b1-3)GalNAc
# In short: as §1
# [31] = molecular target: Neu5Ac(a2-3)Gal(b1-3)[Fuc(a1-4)]GlcNAc(b1-3)Gal(b1-3)[Fuc(a1-4)]GlcNAc
# In short: as §1
# [32] = molecular target: Neu5Ac(a2-3)Gal(b1-3)[Neu5Ac(a2-6)]GalNAc
# In short: as §1
# [33] = molecular target: Neu5Ac(a2-3)Gal(b1-4)GlcNAc(b1-3)Gal(b1-4)GlcNAc(b1-3)[Neu5Ac(a2-3)Gal(b1-4)GlcNAc(b1-3)Gal(b1-4)GlcNAc(b1-6)]GalNAc
# In short: as §1
# [34] = molecular target: Neu5Ac(a2-3)Gal(b1-4)GlcNAc(b1-3)[Neu5Ac(a2-3)Gal(b1-4)GlcNAc(b1-6)]GalNAc
# In short: as §1
# [35] = molecular target: Neu5Ac(a2-3)Gal(b1-4)[Fuc(a1-3)]GlcNAc(b1-6)[Neu5Ac(a2-3)Gal(b1-3)]GalNAc
# In short: as §1
# [36] = molecular target: Neu5Ac(a2-3)Gal(b1-4)[Fuc(a1-3)]GlcNAc6S
# In short: as §1
# [37] = molecular target: Neu5Ac(a2-3)GalNAc(b1-4)GlcNAc
# In short: as §1
# [38] = molecular target: Neu5Ac(a2-6)Gal(b1-4)GlcNAc
# In short: as §1
# [39] = molecular target: Neu5Ac(a2-6)Gal(b1-4)GlcNAc(b1-2)Man(a1-3)[Neu5Ac(a2-3)Gal(b1-4)GlcNAc(b1-2)Man(a1-6)]Man(b1-4)GlcNAc(b1-4)GlcNAc
# In short: as §1
binder,measurement,setting,value
FimA-N3 (Actinomyces oris) (protein) MHHHHHHSSGVDLGTENLYFQSNAGLQGAQFQLYKAKNAYANTCSNEKEGAPIAINGQTTLTTDAQGAIDIKGLFISDSIDGADRDNQVNAMERCYVLVETKAPAGYVLPAGNGAATPVKVKAGEETTDN,glycan array binding signal (z-score),[1],5.62
same,glycan array binding signal (z-score),[2],-0.196
same,glycan array binding signal (z-score),[3],-0.472
same,glycan array binding signal (z-score),[4],0.307
same,glycan array binding signal (z-score),[5],-0.378
same,glycan array binding signal (z-score),[6],-0.364
same,glycan array binding signal (z-score),[7],0.505
same,glycan array binding signal (z-score),[8],-0.493
same,glycan array binding signal (z-score),[9],-0.369
same,glycan array binding signal (z-score),[10],4.08
same,glycan array binding signal (z-score),Fuc(b1-3)GlcNAc,-0.128
same,glycan array binding signal (z-score),[11],0.243
same,glycan array binding signal (z-score),[12],-0.667
same,glycan array binding signal (z-score),[13],-0.264
same,glycan array binding signal (z-score),[14],-0.388
same,glycan array binding signal (z-score),Gal(b1-3)Gal(b1-4)GlcNAc,0.999
same,glycan array binding signal (z-score),Gal(b1-3)GalNAc(b1-3)Gal,-0.367
same,glycan array binding signal (z-score),[15],3.23
same,glycan array binding signal (z-score),Gal(b1-3)GlcNAc(b1-2)Man,-0.37
same,glycan array binding signal (z-score),[16],2.94
same,glycan array binding signal (z-score),[17],-0.259
same,glycan array binding signal (z-score),[18],-0.563
same,glycan array binding signal (z-score),[19],-0.587
same,glycan array binding signal (z-score),Gal(b1-4)Glc6S,-0.058
same,glycan array binding signal (z-score),[20],-0.618
same,glycan array binding signal (z-score),[21],-0.021
same,glycan array binding signal (z-score),[22],4.26
same,glycan array binding signal (z-score),[23],-0.038
same,glycan array binding signal (z-score),[24],-0.237
same,glycan array binding signal (z-score),Gal3S(b1-4)Glc,0.681
LecB PA14 (Pseudomonas aeruginosa) (protein) MATQGVFTLPANTQFGVTAFANSAGTQTVNVQVNNETVATFTGQSTNNAIIGSKVLNSGGGGKVQILVSVNGRSSDLVSAQVILANELNFALVGSEDSTDNDYNDAVVVINWPLG,glycan array binding signal (z-score),GlcA(b1-3)Gal,0.136
same,glycan array binding signal (z-score),[25],-0.506
same,glycan array binding signal (z-score),[26],-0.629
same,glycan array binding signal (z-score),[27],-0.125
same,glycan array binding signal (z-score),[28],0.43
same,glycan array binding signal (z-score),GlcNAc(b1-3)Man,-0.123
same,glycan array binding signal (z-score),Kdn(a2-3)Gal(b1-4)GlcNAc,-0.618
same,glycan array binding signal (z-score),[29],5.22
same,glycan array binding signal (z-score),[30],-0.314
same,glycan array binding signal (z-score),[31],3.3
same,glycan array binding signal (z-score),[32],-0.618
same,glycan array binding signal (z-score),[33],-0.427
same,glycan array binding signal (z-score),[34],-0.521
same,glycan array binding signal (z-score),[35],-0.054
same,glycan array binding signal (z-score),[36],0.335
same,glycan array binding signal (z-score),[37],-0.298
same,glycan array binding signal (z-score),[38],-0.39
same,glycan array binding signal (z-score),[39],-0.741
